The panel holds about 83,000 compounds, 20% with a hit somewhere; the sample as a whole holds those more often.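 A percent growth of 40 corresponds to 60% growth inhibition; 0 means no net growth; -100 means all cells died. Active threshold: below 10.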 Values without a mark were called inactive. Activity calls are given as the source filed them.
Each compound was assayed on M14 melanoma (assay: NCI-60 one-dose screen, 48 h (100 = growth as untreated, 0 = no growth, -100 = all killed)). Conditions: 10 µM unless noted.

Question: With `C=C(C)[C@@H]1CC[C@]2(COS(C)(=O)=O)CC[C@]3(C)[C@H](CC[C@@H]4[C@@]5(C)CCCNC(C)(C)[C@@H]5CC[C@]43C)[C@@H]12` as the compound, how does the growth read?
Answer: 84%

Question: With `CC(C)=CCc1c2c(c(O)c3c1O[C@]14C(=C[C@@H]5C[C@H]1C(C)(C)O[C@@]4(C/C=C(/C)C(=O)O)C5=O)C3=O)CC(O)C(C)(C)O2` (some centres not stated) as the compound, how does the growth read?
Answer: -24.8% (active)

Question: For `O=C(Cn1cc(CN2C(=O)c3ccc([N+](=O)[O-])cc3C2=O)nn1)Nc1ccccc1Br`, which growth is on record?
Answer: 101%

Question: For `COc1cc(-c2nc(SCc3ccc(C)cc3)[nH]c(=O)c2C#N)ccc1OCc1ccccc1`, which growth is on record?
Answer: 105%

Question: For `CC(C)N=C(N/C(N)=N/c1nc2ccccc2s1)NC(C)C`, which growth is on record?
Answer: 58%

Question: With `O=C(Nc1cc(Cl)cc(Cl)c1)Nc1ccc2oc(=O)ccc2c1` as the compound, how does the growth read?
Answer: 32.5%

Question: With `CS(=O)(=O)c1nccc(-c2c(-c3ccc(F)c(OCc4ccccc4)c3)nc3sccn23)n1` as the compound, how does the growth read?
Answer: 51.7%

Question: For `COc1ccc(C2C(C#N)=C(N)Oc3c2sc2ccc(C)cc32)cc1` (configuration not stated), which growth is on record?
Answer: 20.9%

Question: `C#C[C@]1(O)CC[C@H]2[C@@H]3CC=C4c5sc(-c6ccccn6)nc5CC[C@]4(C)[C@H]3CC[C@@]21C` was tested. Which growth did it give?
Answer: 74.8%

Question: How did the growth turn out when `COc1ccc(OC)c([C@H]2c3[nH]c4ccccc4c3C[C@H]3C(=O)N(CCCCCCC(=O)NO)CC(=O)N23)c1` was run?
Answer: 83.3%

Question: For `Cc1cnc2nc(NN)[nH]n12`, which growth is on record?
Answer: 101%

Question: How did the growth turn out when `COc1ccc(-c2nc3cc(Cl)c(Cl)cc3n2CC(=O)N=Nc2c(O)[nH]c3ccc(Br)cc23)cc1` was run?
Answer: -48.8% (active)

— PubChem BioAssay (NCI)
